Measured values published in PubChem BioAssay (NCI).
Values joined by “and” are separate entries in the source; they are usually repeats but may differ in a detail not shown here. Identical values can stand only once. About 83,000 compounds went through this panel and 20% of them were active in at least one assay; those are over-represented in the sample as a whole.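 Plates (96-well) were seeded with cells, treated with compound at one concentration, and incubated for 48 hours before percent growth was determined.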 Active and inactive are the calls of the source. Rule for the calls: active = growth percent below 10; inactive = the rest.

What was measured:
Assay in all cases: NCI-60 one-dose screen, 48 h (100 = growth as untreated, 0 = no growth, -100 = all killed)
Details in all cases: 10 µM unless noted
[1] = system: SR leukemia
[2] = system: RPMI-8226 leukemia
[3] = system: OVCAR-8 ovarian
[4] = system: OVCAR-5 ovarian
[5] = system: OVCAR-4 ovarian
[6] = system: SK-OV-3 ovarian
[7] = system: IGROV1 ovarian
[8] = system: OVCAR-3 ovarian
[9] = system: HS 578T breast
[10] = system: NCI/ADR-RES ovarian

Measured: growth

COc1ccc2ccccc2c1/C=C1\SC(=Nc2ccc(O)cc2)NC1=O
inactive: [1] 20.8% | [4] 10.3% | [5] 56.2% | [6] 29.6% | [7] 11.3% | [8] 35.5% | [9] 24.1%
active: [2] -12.7% | [3] 9.1% | [10] -5.75%

COc1cc(C2CC(c3cc(OC)c(OC)c(OC)c3)=Nc3c(N)nc(N)nc3N2)ccc1Oc1nc(Nc2ccc(F)cc2)nc(N(C)C)n1 (stereo not given)
inactive: [2] 33.9% | [3] 59% | [4] 105% | [5] 49.2% | [6] 107% | [7] 70.8% | [8] 74.2% | [9] 48.2% | [10] 66.4%
active: [1] -7.88%

COc1cc(NC(=O)C(C)C)ccc1C(=O)NC(=S)Nc1ccc(S(N)(=O)=O)cc1
inactive: [1] 111% | [2] 107% | [3] 79.3% | [4] 110% | [5] 98.5% | [6] 112% | [7] 97.2% | [8] 92% | [9] 86.2% | [10] 102%

COc1ccc(-c2nc3ccc(-c4nnc(SCc5ccccc5)o4)cc3[nH]2)cc1OC
inactive: [1] 56.3% | [2] 44.5% | [4] 34.2% | [6] 62.9% | [7] 42.8% | [8] 10.7%
active: [3] 6.86% | [5] -45.4% | [9] 2.46% | [10] 7.16%

N/C(=N\c1nc2ccccc2s1)NC(=O)Nc1ccccc1[N+](=O)[O-]
active: [2] 2.19% | [3] -18.8% | [6] 2.97% | [8] -7.53% | [10] -11.3%
inactive: [1] 13.6% | [4] 10.9% | [5] 34.9% | [7] 20.2% | [9] 41.5%

CCC1(OC(=O)c2ccccc2SSCCOC(=O)CCCCC2SCC3NC(=O)NC32)C(=O)OCc2c1cc1n(c2=O)Cc2cc3ccccc3nc2-1 (stereo not given)
inactive: [2] 33.1% | [3] 37.4% | [4] 97% | [5] 66% | [6] 46.3% | [7] 75.3% | [8] 72.7% | [9] 82.9% | [10] 24.2%
active: [1] 3.84%

CC1=C(C(=O)Nc2ccccc2)C(c2cccc3ccccc23)n2c(nc3ccccc32)N1 (stereo not given)
active: [3] -0.819% | [6] -2.39% | [9] -13.9%
inactive: [1] 72.4% | [2] 76.9% | [4] 76.3% | [5] 42.3% | [7] 68% | [8] 38.6% | [10] 32.2%

COc1ccc(/C=C/c2nc3ccccc3c(=O)n2CC(=O)Nc2ccccc2)cc1
active: [5] 0.985% | [9] 9.93%
inactive: [1] 54.7% | [2] 81.8% | [3] 43.6% | [4] 60.6% | [6] 44.9% | [7] 49.9% | [8] 49.3% | [10] 36.8%

O=C(CSc1nnc(-c2ccc(-c3nc4ccccc4[nH]3)cc2)o1)Nc1ccccc1
inactive: [1] 34.1% | [2] 56.5% | [3] 31.5% | [4] 86% | [5] 94% | [6] 84.7% | [7] 85% | [8] 92.2% | [9] 70.9% | [10] 76.3%

COc1ccc(-c2cc(-c3ccccc3)c(C#N)c(=O)[nH]2)cc1S(N)(=O)=O
inactive: [1] 100% | [2] 100% | [3] 113% | [4] 99.3% | [5] 102% | [6] 99.4% | [7] 126% | [8] 109% | [9] 109% | [10] 105%

CCCCCCCCc1ccc(C(=O)Nc2ccc(C)cc2C(=O)O)cc1
inactive: [1] 90% | [2] 63.5% | [3] 94.1% | [4] 109% | [5] 99.8% | [6] 100% | [7] 83.9% | [8] 94% | [9] 105% | [10] 94.1%

COc1ccc(/C=C/C(=O)c2ccc(OC)c(S(N)(=O)=O)c2)c(C(F)(F)F)c1
inactive: [5] 18.6% | [6] 66.6% | [8] 15.8% | [9] 49.3%
active: [1] 0.801% | [2] 3.98% | [3] 6.69% | [4] 3.65% | [7] 1.64% | [10] -31.4%

OCCn1cc(-c2nc3ccc4[nH]ncc4c3c3c2CCCC3)cn1
inactive: [2] 31.4% | [3] 44.7% | [4] 97.8% | [5] 64.2% | [6] 14.6% | [7] 52% | [8] 58.8% | [9] 21.6% | [10] 76.8%
active: [1] -3.53%

O=C1C=CC(=CC=C2N(Cc3ccc4ccccc4c3)c3ccccc3N2Cc2ccc3ccccc3c2)C=C1
7.62% (active) and 29.5% (inactive): [7]
active: [1] 3.48% | [2] -5.25% and -13.4%
24.2% (inactive) and -1.46% (active): [8]
inactive: [3] 20.2% and 24.9% | [4] 36.6% and 47.2% | [5] 37.9% and 27.6% | [6] 13.4% and 46.4% | [9] 52.3% and 32.6% | [10] 104% and 102%

CN1C(=O)C2(C(C#N)=C(c3ccc(Cl)cc3)Nc3c2c(-c2ccccc2)nn3-c2ccccc2)c2ccccc21 (stereo not given)
inactive: [1] 29.6% | [2] 60.3% | [3] 98.5% | [4] 96% | [5] 96.1% | [6] 99.2% | [7] 98% | [8] 112% | [9] 65.3% | [10] 78.8%

S=C(NCCc1ccccc1)Nc1ccc(OCc2nc3ccc(Cl)cc3[nH]2)cc1
active: [1] -7.42% | [2] 7.74%
inactive: [3] 39.7% | [4] 30.5% | [5] 32.1% | [6] 77.2% | [7] 31.4% | [8] 34.9% | [9] 38.4% | [10] 11.7%

Cc1ccc(C(=O)Nc2cc(-n3ccnc3)cc(C(F)(F)F)c2)cc1-n1cc(-c2cnc3cccnn23)nn1
inactive: [1] 114% | [2] 85.2% | [3] 103% | [4] 66.6% | [5] 104% | [6] 124% | [7] 104% | [8] 133% | [9] 94.9% | [10] 115%

O=C(c1ccc(Cl)cc1)C1[C@H](c2ccccc2Cl)[C@@H](c2ccccc2)NC12C(=O)Nc1ccc(Cl)cc12 (stereo not given in full)
active: [1] -52.8% | [2] 2.23% | [3] -76.4% | [4] -53.8% | [5] -14.4% | [6] 1.4% | [7] -42.5% | [8] -28.9% | [9] -40.4% | [10] -82.7%

Cn1cc(-c2cc(N)n3nc(-c4c[nH]c5ccccc45)cc3n2)c2cc(Cl)ccc21
inactive: [1] 20%
active: [2] -7.08% | [3] -63.7% | [4] -65.9% | [5] -29.3% | [6] -61.4% | [7] -65.5% | [8] -52.5% | [9] -21.2% | [10] -12.8%

O=C(CSc1nnc(-c2ccc(-c3nc4ccccc4[nH]3)cc2)o1)Nc1ccc(Br)cc1
inactive: [4] 44.7% | [5] 54.3% | [6] 79% | [7] 35.8% | [8] 34.2% | [9] 57.2% | [10] 21.5%
active: [1] 5.23% | [2] 7.82% | [3] 4.46%

CC(=O)C[n+]1cccc2c3ccccc3ccc21
inactive: [1] 66.3% | [2] 64% | [3] 81.5% | [4] 103% | [5] 63.8% | [6] 96.1% | [7] 95.2% | [8] 70% | [9] 102% | [10] 107%

CC(C)(C)OC(=O)N1C/C(=C\c2ccc(F)cc2)C(=O)/C(=C/c2ccc(F)cc2)C1
active: [1] -11.1% | [2] -15.4% | [3] -68.3% | [4] -81.9% | [5] -9.66% | [6] 0.0941% | [7] -56.8% | [8] -90% | [9] -6.73% | [10] -56.8%

O=C1c2cccc3c(N4CCN(c5ccccc5)CC4)ccc(c23)C(=O)N1c1cccc(-c2nn(-c3ccccc3)cc2-c2nc3ccccc3s2)c1
inactive: [1] 90.9% | [2] 95.9% | [3] 106% | [4] 108% | [5] 99.9% | [6] 97.6% | [7] 73.9% | [8] 98% | [9] 102% | [10] 98.3%

COc1cc(CNC(=O)C[C@H](C)CCC=C(C)C)ccc1OCc1cn(-c2ccc(Br)cc2)nn1
inactive: [1] 63.8% | [2] 69.3% | [3] 47.5% | [4] 105% | [5] 49.5% | [6] 64% | [7] 89.9% | [8] 105% | [9] 73.8% | [10] 52.1%

COc1nc(N)ncc1-c1ccc2ncnc(N3CCc4cc(F)c(Cl)cc43)c2c1
active: [1] -11.2% | [3] -24.1% | [4] -2.67% | [5] -84.5% | [6] -36.6% | [7] -45.3% | [8] -24.7% | [9] 7.35%
inactive: [2] 14% | [10] 18.9%
